Screening data as filed in PubChem.
An excerpt weighted towards active compounds, which were near 1.1% of everything screened.
Tb PFK block = qHTS Assay to Find Inhibitors of T. brucei phosphofructokinase; ATP-dependent 6-phosphofructokinase (Trypanosoma brucei brucei), O15648; T. brucei PFK, ADP-Glo luminescence; Potency, µM (titrated, usually from 57.5 µM), hits mostly inhibitors; 0.17% of 330,000 active; AID 485367, 2010; also: nearly all actives have a fitted effect of over 60% in size
Target sequence (O15648 whole entry, looked up): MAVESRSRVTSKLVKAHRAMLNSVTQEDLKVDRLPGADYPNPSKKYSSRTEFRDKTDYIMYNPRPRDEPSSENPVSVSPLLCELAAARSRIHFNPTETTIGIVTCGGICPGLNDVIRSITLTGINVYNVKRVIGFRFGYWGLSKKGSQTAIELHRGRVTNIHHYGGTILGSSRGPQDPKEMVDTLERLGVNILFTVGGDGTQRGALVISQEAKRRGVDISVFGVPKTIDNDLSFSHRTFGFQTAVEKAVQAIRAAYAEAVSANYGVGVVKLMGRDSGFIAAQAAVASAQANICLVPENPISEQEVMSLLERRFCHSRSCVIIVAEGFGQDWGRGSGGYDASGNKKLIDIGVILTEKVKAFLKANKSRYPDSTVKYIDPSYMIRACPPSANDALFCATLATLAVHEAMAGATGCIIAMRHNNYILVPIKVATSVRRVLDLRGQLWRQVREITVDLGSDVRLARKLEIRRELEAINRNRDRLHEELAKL
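Compounds were pin-transferred as a titration series up to 57 uM into substrate buffer (0.5 mM F6P, 0.1 mM ATP, pH 8.0), then 1.25 nM PFK was added and reactions ran 45 min before ADP-Glo detection.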
PGK inhibitor = qHTS Assay to Find Inhibitors of Phosphoglycerate Kinase; PGK/GAPDH coupled, Kinase-Glo luminescence, 60 min; Potency, µM (highest dose often 57.5 µM), most hits filed as inhibitors; 0.043% of 380,000 active; also: nearly all actives have a fitted effect of over 60% in size
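Recombinant glycosomal PGK reaction used 1,3-bisphosphoglycerate generated in-well by GAPDH (100nM final) in 100mM TEA pH 7.6, 5mM MgCl2, 0.01% Tween-20. After 60 minutes at room temperature, ATP was read by Kinase-Glo Plus luminescence end-point.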
GLS inhibitor = qHTS for Inhibitors of Glutaminase (GLS); 0.21% of 410,000 active; Glutaminase kidney isoform, mitochondrial (Homo sapiens), O94925; GLS enzymatic activity, qHTS titration; Potency, µM (doses to about 45.5 µM), usual class: inhibitors
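hKGA in 45 mM KH2PO4 pH 8.2, 0.02% Tween-20 with pin-transferred compounds; 1 mM L-glutamine (stock) plus glutamate oxidase/HRP/Amplex Red coupling added. Fluorescence read initially and after 30 min at RT.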
Pin1 inh = qHTS Assay to Find Inhibitors of Pin1; 0.009% of 390,000 active; Peptidyl-prolyl cis-trans isomerase NIMA-interacting 1 (Homo sapiens), Q13526; AID 504891, 2011; Pin1 FP peptide displacement, HiFluor488, 10 min; Potency, µM (series often up to 115 µM), actives largely listed as inhibitors; active = well fitted inhibition curve with a large enough effect in the polarisation, with a control signal flat, not every such curve was filed as active; inconclusive = small, poorly fitted or top-dose-only effect, or effect the other way, or a change in a side signal; inactive = no such curve, though single readings can be large or run the other way; the % refers to the polarisation
Target sequence (Q13526 whole entry, looked up): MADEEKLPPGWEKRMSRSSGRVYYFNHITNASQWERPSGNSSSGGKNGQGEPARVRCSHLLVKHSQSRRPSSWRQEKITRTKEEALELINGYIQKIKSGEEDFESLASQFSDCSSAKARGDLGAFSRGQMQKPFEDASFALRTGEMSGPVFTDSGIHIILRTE
VDR inh = Inhibitors of the vitamin D receptor (VDR): qHTS | VDR-SRC2-3 peptide fluorescence polarization, 2 h | AID 504847, 2011 | 0.93% of 400,000 active | Potency, µM, hits mostly inhibitors
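Measured by FP: displacement of SRC2-3 coactivator peptide from VDR by library compounds, following a two-hour ambient incubation.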
Numbers stand for hits; - = inactive; ? = inconclusive; . = no result given; ! = not confirmed by another sample. Unless noted, calls follow the shape of the dose curve; as a rule, active = well fitted curve in the direction sought with a large enough effect; inconclusive = small, poorly fitted or top-dose-only effect, or another doubt; inactive = no such curve, though single readings can be large; an effect the other way counts as inactive or inconclusive.

SMILES | Tb PFK block | PGK inhibitor | GLS inhibitor | Pin1 inh | VDR inh
c1ccc2cc(CCO[C@H]3CCCCO3)ncc2c1 | - | - | - | - | -
O=C1C=CC(=O)c2c(O)c(CO)c(CO)c(O)c21 | . | 8.91µM | 3.55µM | . | ?
CC[C@H](C)[C@H](NC(=O)[C@H](Cc1ccccc1)NC(=O)[C@H](C)NC(=O)[C@H](CC(=O)O)NC(=O)[C@H](CCCCN)NC(=O)[C@H](CO)NC(=O)[C@@H]1CCCN1C(=O)[C@@H]1CCC(=O)N1)C(=O)NCC(=O)N[C@@H](CC(C)C)C(=O)N[C@@H](CCSC)C(N)=O | . | . | . | . | -
O=c1c2cc([N+](=O)[O-])ccc2sn1-c1ccccc1 | . | - | 10µM | . | .
CN=C1C=CC(=C(c2ccc(N(C)C)cc2)c2ccc(N(C)C)cc2)C=C1 | . | . | - | . | 40µM
CC1(C(=O)Nc2ccc3c(c2)OCO3)CCN1C(=O)CCc1cccs1 (stereo unspecified) | . | . | - | . | .
COc1ccc2[nH]c(=O)cc(C(=O)O)c2c1 | - | - | 14µM | - | -
CN(C)c1oc(-c2ccccc2[N+](=O)[O-])nc1C#N | - | - | - | - | 32µM
Cc1cccc(Cn2c(=O)n(-c3ccc(Cl)c(Cl)c3)c(=O)c3c(C)c(C)sc32)c1 | . | . | - | - | -
COCC(=O)Nc1cc(Sc2ccccc2)ccc1N=C(NC(=O)OC)NC(=O)OC | . | . | - | . | -
CO/N=C(/C(=O)N[C@@H]1C(=O)N2C(C(=O)O)=C(C[n+]3ccc(N)n3CCO)CS[C@H]12)c1csc(N)n1 | . | . | - | . | ?
CN(Cc1ccco1)c1ncncc1-c1ccccc1Cl | . | . | . | . | 28.2µM
Cc1ccc(Oc2nc3ccccn3c(=O)c2/C=C(\C#N)C(=O)NC2CCS(=O)(=O)C2)cc1 (stereo unspecified) | - | - | - | ? | 79.4µM
COc1cccc(NC(=O)C(C)n2c(=O)cc(C(F)(F)F)c3c(C)nn(C)c32)c1 (stereo unspecified) | . | - | - | - | -
CC(O)(Cc1ccccn1)Cc1ccccn1 | . | - | - | - | -
CC(C)(C)CNc1nc(C#N)nc(Nc2ccccc2)n1 | . | . | . | - | .
Cc1cc(C)c2nc(N3C(=O)C(O)=C(C(=O)c4ccco4)C3c3ccc(O)cc3)sc2c1 (stereo unspecified) | - | - | - | ? | 79µM
O=C(CSC1=NS(=O)(=O)c2cc(F)ccc2N1)Nc1ccccc1 | - | - | - | - | -
CC(C)=C1C(=O)NN(c2ccc(F)c(Cl)c2)C1=O | - | - | - | - | -
Cc1cc(C)nc(SCC(=O)N/N=C/c2cccc([N+](=O)[O-])c2)n1 | - | - | ? | - | 79µM
COc1ccc(-c2ccc(OC)cc2)cc1 | - | - | - | - | -
CC(=O)OCCNc1cc(Sc2nc3ccccc3[nH]2)c2nonc2c1[N+](=O)[O-] | ? | - | ? | ? | 14µM
CC(=O)Nc1sc(N/N=C\c2ccco2)nc1-c1cccs1 | - | - | - | - | ?
Brc1cc2c(cc1Br)OCCOCCOCCOCCO2 | - | - | ? | - | 28.2µM
O=C(CCCCC(=O)Sc1ccccc1)Sc1ccccc1 | . | - | - | - | 79.4µM
SMILES | Tb PFK block | PGK inhibitor | GLS inhibitor | Pin1 inh | VDR inh
CN(C)c1ccc(C(=O)/C=C/c2cccnc2)cc1 | - | - | - | - | -
COc1cccc(NC(=O)c2nc(S(C)(=O)=O)ncc2Cl)c1 | - | - | - | - | 20µM
COc1ccc(/C=C2/C(=O)ON=C2C)cc1Br | - | - | - | - | ?
COc1ccc(C2=NC(c3ccc(Cl)cc3)C(c3ccc(Cl)cc3)N2C(=O)N2CCNC(=O)C2)c(OC(C)C)c1 (stereo unspecified) | . | . | . | . | 50µM
Cc1ccc(CNC(=O)c2ccc3c(c2)NC(=O)C(CS(=O)(=O)Cc2cccc(F)c2)N3)cc1 (stereo unspecified) | . | - | - | ? | -
CCc1ccc(S(=O)(=O)/N=C2/C=C(Sc3ncn[nH]3)C(=O)c3ccccc32)cc1 | - | ? | - | 43µM | 25µM
Nc1cccc2c(O)cc(S(=O)(=O)O)cc12 | . | 18µM | 2.8µM | ? | 13µM
Cc1ccccc1Oc1nc2c(C)cccn2c(=O)c1/C=C(\C#N)C(=O)NC1CCS(=O)(=O)C1 (stereo unspecified) | - | - | ? | - | 39.8µM
O=C(CCCN1C(=O)C(=Cc2ccc3c(c2)OCO3)SC1=S)Nc1ccc(C(=O)O)c(O)c1 | . | . | - | . | .
Cc1ccc(C(=O)Nc2nc(=O)n(C(=O)c3ccccc3C)s2)cc1 | - | - | - | - | 22µM
S=c1[nH]c2ccccc2s1 | . | . | - | . | 35.5µM
CC1CCN(S(=O)(=O)c2ccc(NC(=O)C3CCCCC3C(=O)O)cc2)CC1 (stereo unspecified) | . | - | 11.2µM | - | -
O=C(c1cnccn1)N1CCC[C@@]2(CCN(c3cccc(-c4ccccc4)c3)C2)C1 | . | . | . | . | 28µM
OCC1OC(n2cnc3c(=S)nc[nH]c32)C(O)C1O (stereo unspecified) | . | . | - | - | -
CN(C)c1ccc(C(=S)N2CCN(Cc3ccccc3)CC2)cc1 | ? | - | - | - | 50.1µM
CC(C)NC(=O)Nc1ccc2c(c1)CC(=O)N([C@@H](C)CO)C[C@H](C)[C@@H](CN(C)C(=O)NC1CCCCC1)O2 | - | - | - | - | 89µM
O=C(/C=C/c1cccs1)c1ccc(Br)cc1 | - | - | - | - | 50.1µM
CO/N=C(\C(=O)N[C@@H]1C(=O)N2C(C(=O)[O-])=C(C[n+]3cccc4c3CCC4)CS[C@H]12)c1csc(N)n1 | . | . | ? | . | 28.2µM
CN(CC(=O)Nc1ccc(N2CCOCC2)cc1)CC(=O)Nc1ccc(N2CCOCC2)cc1 | - | - | - | - | -
O=C(CCN1C(=O)S/C(=C\c2ccccc2)C1=O)N1CCCCC1 | - | - | - | - | -
CCC(C)NC(=O)CSC1=Nc2ccccc2C2=NC(CC(=O)NCc3ccc(F)cc3)C(=O)N12 (stereo unspecified) | - | - | 10µM | - | -
COc1ccc(-c2cc(C(F)F)n3ncc(C(=O)Nc4cc(C)on4)c3n2)cc1 | - | - | 0.708µM | - | -
COc1ccccc1C(=O)Oc1ccc2c(c1)O/C(=C\c1ccncc1)C2=O | - | - | - | ? | 35.5µM
CCOCCc1nn2c(=O)cc(COC(=O)C(CC)c3ccccc3)nc2s1 (stereo unspecified) | . | - | - | - | -
